Values joined by “and” are separate entries in the source; they are usually repeats but may differ in a detail not shown here. Equal entries are not always repeated. Inconclusive results are not listed. The source holds several records for some structures; these can differ, active in one and inactive in another. Active and inactive are the calls of the source. Unless noted, how the calls were made is not given here.
Columns and labels:
[1] = circadian clock period modulators, cell-based, LOPAC library, luminescence reporter (AID 2774); conditions: circadian reporter cells, at 7 µM, actives lie on both sides;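 further: values are relative to mean of DMSO wells on each plate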
[2] = system: Hepatitis C virus NS3 helicase; test: HCV NS3 helicase inhibitors, primary screen, biochemical, fluorescence polarization, LOPAC1280 library (AID 687035; in the data active means inhibition above about 37%); conditions: Purified HCV NS3 helicase, Cy5-dT15 ssDNA binding fluorescence polarization; stronger effect = higher value; concentration not given here
[3] = Cy5 fluorescence quenching or enhancement artefacts, artefact control for HCV NS3 helicase inhibitor project, biochemical, LOPAC1280 (AID 687037); conditions: Cy5-DNA-NS3h complex fluorescence interference counterscreen
[4] = Cy5 fluorescence interference with SSB-bound oligo, artefact control for HCV NS3 helicase inhibitor project, biochemical, NIH Clinical Collection, E. coli SSB (AID 743268)
[5] = system: Hepatitis C virus NS3 helicase; test: HCV NS3 helicase inhibitors, primary screen, biochemical, fluorescence polarization, NIH Clinical Collection (AID 743270); conditions: NS3 helicase binding to Cy5-dT15 DNA, stronger effect = higher value, concentration not given here
[6] = target: Single-stranded DNA-binding protein (Escherichia coli (strain K12)) (UniProt P0AGE0); test: E. coli SSB displacement from DNA, counter-screen for HCV NS3 helicase inhibitor project, biochemical, fluorescence polarization, NIH Clinical Collection (AID 743271; in the data active means inhibition above about 28%); conditions: stronger effect = higher value, concentration not given here
[7] = fluorescence interference in NS3h assay format, artefact control for HCV NS3 helicase inhibitor project, biochemical, NIH Clinical Collection (AID 743272); conditions: fluorescence interference counterscreen, stronger effect = lower value;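 further: HCV NS3 helicase with a Cy5 labelled single stranded DNA probe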
[8] = system: Aerobactin synthetase IucA (Klebsiella pneumoniae); test: IucA aerobactin synthetase inhibitors, biochemical, Tocris library, absorbance (AID 1345561); conditions: purified IucA enzyme assay, absorbance (OD) read-out; stronger effect = lower value;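 tested at 8 µM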;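 further: 100% = enzyme without compound and 0% = no enzyme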
[9] = growth inhibition of DIPG glioma cells, dose response, cell-based, SU-DIPG-XVII, MIPE5.0, CellTiter-Glo, qHTS (AID 1347060; cut-off not given, nearly all actives have AC50 up to about 26 µM;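 on AC50: cells exposed to compound for 48 hours before viability readout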); conditions: SU-DIPG-XVII viability, CellTiter-Glo ATP luminescence
[10] = growth inhibition of DIPG glioma cells, dose response, cell-based, SU-DIPG-XIII, MIPE4.0, CellTiter-Glo, qHTS (AID 1347061; cut-off not given, nearly all actives have AC50 up to about 37 µM;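 further: cells exposed to compound for 48 hours before readout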); conditions: SU-DIPG-XIII viability, CellTiter-Glo ATP luminescence
[11] = growth inhibition of DIPG glioma cells, dose response, cell-based, SU-DIPG-XIII, MIPE5.0, CellTiter-Glo, qHTS (AID 1347064; cut-off not given, nearly all actives have AC50 up to about 23 µM;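 on AC50: cells exposed to compound for 48 hours before the viability read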); conditions: SU-DIPG-XIII viability, CellTiter-Glo ATP luminescence
[12] = viability rescue of complex I mutant cybrids, primary screen, cell-based, galactose medium, ATP luminescence (AID 1645843;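 active means z-score of at least 1.8 in each of two replicates, scored against plate mean and spread of sample wells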;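 further: positive z means more ATP and so rescue of galactose-driven cybrid death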); conditions: complex I mutant cybrid cells, 72 h, stronger effect = higher value
[13] = viability loss in pontine glioma line – cell-based, SU-DIPG-XXV, MIPE5.0, CellTiter-Glo, qHTS, dose response (AID 1347065; cut-off not given, nearly all actives have AC50 up to about 26 µM;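 further: cells exposed to compound for 48 hours before ATP readout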); conditions: CellTiter-Glo ATP luminescence
[14] = SU-DIPG-VI glioma cell viability, MIPE4.0 library, CellTiter-Glo luminescence, qHTS (AID 1347066; cut-off not given, nearly all actives have AC50 up to about 30 µM;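 further: cells exposed to compound for 48 hours before readout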); conditions: CellTiter-Glo ATP luminescence
[15] = JHH-DIPG-1 glioma cell viability, MIPE5.0 library, CellTiter-Glo luminescence, qHTS (AID 1347067; cut-off not given, nearly all actives have AC50 up to about 26 µM;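 further: cells exposed to compound for 48 hours before readout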); conditions: JHH-DIPG-1 glioma viability, CellTiter-Glo ATP luminescence
[16] = reducers of polyQ inclusions in PC12 cells, cell-based, NGF-treated PC12, GFPQ80 (AID 1614); conditions: PC12 NGF-treated GFP-polyQ80 inclusion reduction;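 further: lower means fewer inclusions and 0 means no inclusions at all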
[17] = MDA-MB-436 breast carcinoma cell growth inhibition, synergistic combos for chromothripsis tumors, BGB or cisplatin combos (AID 1671458); conditions: MDA-MB-436 breast carcinoma growth inhibition, drug combinations, stronger effect = higher value;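 further: cells exposed for 96 hours; 0% = vehicle DMSO and 100% = killing by high DMSO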
[18] = growth inhibition of BT084 medulloblastoma cells, cell-based, ICGC_MB145, cisplatin and BGB IC40 combos (AID 1671461; in the data active means inhibition above about 80%;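 further: cells exposed to drugs for 96 hours; 0% = vehicle DMSO and 100% = high DMSO full killing control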); conditions: drug combinations, stronger effect = higher value
[19] = growth inhibition of RCMB18 medulloblastoma cells, cell-based, cisplatin and BGB IC40 combos (AID 1671462; in the data active means inhibition above about 80%;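 further: cells exposed to compound for four days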); conditions: stronger effect = higher value
[20] = growth inhibition of CRL1545 osteosarcoma cells, cell-based, cisplatin and BGB IC20 combos (AID 1671464; in the data active means inhibition above about 80%;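 further: cells exposed to compound for 96 hours before readout; 0% = vehicle DMSO and 100% = high DMSO killing control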); conditions: stronger effect = higher value

SMILES: CN(C)CCCN1c2ccccc2CCc2ccc(Cl)cc21
- period change [1]: -0.12 h (inactive)
- inhibition [2]: -4% (inactive)
- fluorescence ratio (interference) [3]: 1 (inactive)
- fluorescence ratio [4]: 1 (inactive)
- inhibition [5]: -3.18% (inactive)
- inhibition [6]: 0.29% (inactive)
- fluorescence ratio [7]: 1 (inactive)
- remaining activity [8]: 96.8% (inactive)
- outcome [9]: inactive
- AC50 [10]: 0.662 µM (active)
- outcome [11]: inactive
- z-score [12]: -1.52 (inactive) and -1.25 (inactive) and -0.78 (inactive)

SMILES: N=C(N)c1ccc(OCCCCCOc2ccc(C(=N)N)cc2)cc1
- AC50 [13]: 11.8 µM (active)
- outcome [14]: inactive
- z-score [12]: -0.685 (inactive)

SMILES: Oc1ccc(/C=C/c2cc(O)cc(O)c2)cc1
- period change [1]: -0.215 h (inactive)
- inhibition [2]: -3% (inactive)
- fluorescence ratio (interference) [3]: 1 (inactive)
- fluorescence ratio [4]: 0.95 (inactive)
- inhibition [5]: -2.84% (inactive)
- inhibition [6]: -2.76% (inactive)
- fluorescence ratio [7]: 0.93 (inactive)
- remaining activity [8]: 117% (inactive)
- outcome [11]: inactive
- outcome [14]: inactive
- outcome [15]: inactive
- z-score [12]: 2.52 (active) and 1.26 (inactive)

SMILES: CN1C(C(=O)Nc2ccccn2)=C(O)c2ccccc2S1(=O)=O
- inclusion score [16]: 2
- period change [1]: -0.07 h (inactive)
- inhibition [2]: -1% (inactive)
- fluorescence ratio (interference) [3]: 1 (inactive)
- fluorescence ratio [4]: 1.01 (inactive)
- inhibition [5]: 1.98% (inactive)
- inhibition [6]: 1.44% (inactive)
- fluorescence ratio [7]: 0.98 (inactive)
- remaining activity [8]: 127% (inactive)
- outcome [9]: inactive
- outcome [10]: inactive
- outcome [11]: inactive
- outcome [13]: inactive
- outcome [14]: inactive
- outcome [15]: inactive

SMILES: CC1=C(CC(=O)O)c2cc(F)ccc2/C1=C\c1ccc(S(C)=O)cc1 (configuration not stated)
- inclusion score [16]: 2
- period change [1]: 0.265 h (inactive)
- inhibition [2]: 1% (inactive)
- fluorescence ratio (interference) [3]: 1 (inactive)
- fluorescence ratio [4]: 1.04 (inactive)
- inhibition [5]: -7.73% (inactive)
- inhibition [6]: -3.53% (inactive)
- fluorescence ratio [7]: 1.01 (inactive)
- remaining activity [8]: 115% (inactive)
- outcome [9]: inactive
- AC50 [10]: 20.9 µM (active)
- outcome [13]: inactive
- outcome [14]: inactive
- outcome [15]: inactive
- z-score [12]: -0.94 (inactive) and -0.735 (inactive) and -0.12 (inactive)

SMILES: CCN(CC)CCCC(C)Nc1c2ccc(Cl)cc2nc2ccc(OC)cc12 (configuration not stated)
- period change [1]: 0.21 h (inactive)
- inhibition [2]: 1% (inactive)
- fluorescence ratio (interference) [3]: 1 (inactive)
- AC50 [9]: 8.33 µM (active)
- AC50 [11]: 8.33 µM (active)
- AC50 [13]: 11.8 µM (active)
- AC50 [15]: 11.8 µM (active)
- z-score [12]: -1.35 (inactive) and -2.13 (inactive)
- inhibition ([17]; at 0.5 µM): 4.39% (inactive)
- inhibition ([17]; measured here: BGB combination, at 0.5 µM): -0.472%
- inhibition ([17]; measured here: BGB combination, at 5 µM): 95.8%
- inhibition ([17]; measured here: cisplatin combination, at 0.5 µM): -17.3%
- inhibition ([17]; measured here: cisplatin combination, at 5 µM): 98%
- inhibition ([18]; at 0.5 µM): 1.42% (inactive)
- inhibition ([18]; cisplatin combination, at 0.5 µM): -5.45%
- inhibition ([18]; cisplatin combination, at 5 µM): 99.5%
- inhibition ([18]; measured here: BGB IC40 combination 0.05 uM, at 0.05 µM): -3.72%
- inhibition ([18]; single agent, at 5 µM): 105%
- inhibition ([19]; at 0.5 µM): -4.03% (inactive)
- inhibition ([19]; cisplatin combo, at 5 µM): 92.9%
- inhibition ([19]; measured here: BGB IC40 combination, at 0.05 µM): -9.76%
- inhibition ([19]; measured here: combination with cisplatin, at 0.5 µM): -29.6%
- inhibition ([19]; single agent, at 5 µM): 73.4%
- inhibition ([20]; at 0.5 µM): 9.17% (inactive)
- inhibition ([20]; measured here: with BGB IC20 combination, at 0.5 µM): -5.37%
- inhibition ([20]; measured here: with cisplatin IC20 combination, at 0.5 µM): 14.5%
- inhibition ([20]; single agent, at 0.05 µM): -8.93%
- inhibition ([20]; single agent, at 5 µM): 99.9%

SMILES: Cc1noc(NS(=O)(=O)c2ccc(N)cc2)c1C
- inclusion score [16]: 2
- remaining activity [8]: 91.4% (inactive)
- outcome [10]: inactive
- outcome [14]: inactive
- z-score [12]: -0.585 (inactive) and 0.925 (inactive)

SMILES: c1ccc(CC2=NCCN2)cc1
- inclusion score [16]: 2
- fluorescence ratio [4]: 1.05 (inactive)
- inhibition [5]: -2.27% (inactive)
- inhibition [6]: -0.48% (inactive)
- fluorescence ratio [7]: 1.01 (inactive)
- z-score [12]: 0.495 (inactive)

SMILES: CCN(CCO)CCCC(C)Nc1ccnc2cc(Cl)ccc12 (configuration not stated)
- inclusion score [16]: 1.5
- outcome [9]: inactive
- outcome [10]: inactive
- outcome [11]: inactive
- outcome [14]: inactive
- outcome [15]: inactive
